Compound activity (PubChem BioAssay)
In the library only some 21% were active in any assay of this set; here they are far more common.
Cycloheximide cs = affects cycloheximide protein synthesis inhibition readout, counter-screen; cell reporter, cycloheximide protein synthesis inhibition counterscreen; max response, %; hit rate 12% among 300,000; in the data active = max response mostly above about 13%, no sharp cut-off; inactive = mostly below about 14%; also: read at 38.3 µM for the half of the compounds with a filed dose; 0% is about no effect
NS1 function inh = inhibitors of influenza NS1 protein function; Potency, µM (highest dose often 46.1 µM), without a hit: at the highest dose activity, positive = more growth; hit rate 0.4% among 270,000; also: potency is read from the fitted curve at half-maximal effect; actives are rising curves; nearly all actives have a fitted effect of over 50% in size
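Recovery from NS1-induced slow growth read by OD600 in budding yeast switched to galactose assay medium (pH 6.0, -URA) at 1:100 dilution. Compound 23 nl per well; the matching strain lacking NS1 serves as control.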
Shiga toxin inh = Shiga toxin inhibition | AID 2315 | hit rate 9.2% among 290,000 | Vero cells, Shiga toxin protein synthesis inhibition reporter | inhibition, % at 38.7 µM; in the data active = inhibition mostly above about 28%, no sharp cut-off; inactive = mostly below about 43%; also: 0% is about no effect
SARS PLpro yeast = blocks SARS-CoV papain-like protease in a yeast assay. S. cerevisiae expressing SARS-CoV PLpro, growth rescue. Potency, µM (top dose mostly 32.9 µM), inactives show top-dose activity, positive = growth rescue, hits mostly activators. hit rate 0.19% among 330,000. AID 485353; also: potency is read from the fitted curve at half-maximal effect; 0% is about no effect; nearly all actives have a fitted effect of over 55% in size
Pf growth 96h = P. falciparum growth inhibition at 96 hour, primary screen for plastid delayed-death inhibitors; Potency, µM (highest dose often 28.7 µM), for the others: top-dose activity change, negative = inhibition, hits mostly inhibitors; P. falciparum luciferase reporter growth, 96 h; hit rate 6.9% among 320,000; active = well fitted inhibition curve with a large enough effect; inconclusive = small, poorly fitted or top-dose-only effect, or another doubt; inactive = no such curve, though single readings can be large or run the other way; also: potency is read from the fitted curve at half-maximal effect; % is scaled to controls: 0 for no effect and ±100 for the full control effect
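Infected RBCs, 2% Hct / 0.05% parasitemia final; luciferase-reporter P. falciparum; cpd 96 h, 37 C, 5% CO2; luciferase detection reagent; luminescence.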
Pf growth 48h = P. falciparum growth inhibition at 48 hours (one generation) | Potency, µM (highest dose often 28.7 µM), for the others: at the top dose activity change, negative = inhibition, hits mostly inhibitors | hit rate 5.9% among 310,000 | AID 504832 | P. falciparum luciferase growth in erythrocytes, 48 h; active = well fitted inhibition curve with a large enough effect; inconclusive = small, poorly fitted or top-dose-only effect, or another doubt; inactive = no such curve, though single readings can be large or run the other way; also: potency is read from the fitted curve at half-maximal effect; % is scaled to controls: 0 for no effect and ±100 for the full control effect
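Erythrocytes infected with P. falciparum carrying an integrated firefly luciferase reporter (2% hematocrit, 0.1% parasitemia final) were exposed to compounds in RPMI 1640 with 0.5% Albumax at 37 C, 5% CO2. Growth inhibition was scored as reduced luminescence.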
The depositor's hits bear a star; u = inconclusive; x = no result given; + = active, no number. Unless noted, calls follow the shape of the full dose curve.

SMILES	Cycloheximide cs	NS1 function inh	Shiga toxin inh	SARS PLpro yeast	Pf growth 96h	Pf growth 48h
Cn1c(=O)n(-c2ccc(Cl)cc2)c(=O)c2c3c(sc21)COC(C)(C)C3	-3	5%	-14	1%	u	u
CCCOC(=O)NCCCN(C)C	-8	x	-6	x	x	x
CSc1nc2c(c(=O)n1Cc1ccccc1)SC(C)C2 (stereo unspecified)	-1	-46%	-7	-7%	-12%	12µM*
O=C(Nc1ccc(CN2CCOCC2)cc1)c1ccc(Br)cc1	17*	13%	31	5%	24%	36%
C#CCOCCOCCOCCNc1nc(N2CCN(C(=O)[C@H]([C@@H](C)CC)n3cc(CCCN=C(N)N)nn3)CC2)nc(N2CCN(C(=O)[C@H](Cc3ccc(O)cc3)n3cc(CCO)nn3)CC2)n1	-3	-36%	-10	2%	u	-5%
CC(C)c1cc2cc3ccc(=O)oc3cc2o1	33*	-12%	64*	-2%	u	x
NC(=O)CSc1nc2scc(-c3ccc(Cl)cc3)c2c(=O)n1Cc1ccccc1	-2	12%	-7	4%	8.3µM*	12µM*
CC(C)OCCCNC(=O)NC12CC3CC(CC(C3)C1)C2	13*	-7%	15	4%	4%	-1%
Cc1ccc2nc(NC(=O)[C@H](C)N3C(=O)C4CC=CCC4C3=O)sc2c1 (stereo partly specified)	33*	x	37*	1%	20%	60%
Cn1c(-c2ccc(F)cc2)cnc1NCc1cccc(F)c1	19	-20%	45	-10%	-57%	5%
CCOC(=O)CNC(=O)CSc1nc(-c2cccc(C)c2)ns1	11	x	26	0%	48%	5%
CC(Nc1nc(-c2cccnc2)nc2ccccc12)c1ccc(F)cc1 (stereo unspecified)	-2	-56%	1	-66%	6.6µM*	4.7µM*
CCCCc1c(O)nc2ccccn2c1=O	-2	8%	-5	-7%	12µM*	u
O=C(Cc1cccs1)NC1C(=O)N2C(C(=O)[O-])=C(C[n+]3ccccc3)CSC12 (stereo unspecified)	x	x	x	x	2%	-9%
Cc1ccc(NC(=O)CCCCCN2C(=O)[C@@H]3Cc4ccccc4CN3C2=O)c(Cl)c1	1	-34%	2	-3%	u	u
Cc1cccn2c(CNCC3OCCc4ccccc43)c(C(=O)N3CCCCC3)nc12 (stereo unspecified)	-1	5%	-17	1%	u	u
Cc1ccsc1/C=C1/C(=O)NN(c2ccccc2)C1=O	40*	x	82*	-1%	-13%	2%
COc1ccc(NC(=O)c2cc(CC(C)C)nc3ccccc23)cc1	-3	-72%	-19	2%	124%	u
Nc1nonc1-n1nnc(C(=O)N/N=C/c2ccc3c(c2)OCO3)c1-c1ccccc1	-2	-6%	53	1%	u	u
CCCN1CCc2c(sc(NC(=S)NC(=O)c3ccccc3)c2C#N)C1	38*	x	43*	1%	0%	u
CC1CCCC(NC(=O)CSC2=Nc3ccccc3C3CC=NN23)C1C (stereo unspecified)	x	x	x	3%	u	-26%
Cc1cccc(N2N=C(C(=O)O)CCC2=O)c1	1	2%	-8	-1%	u	9.3µM*
COc1ccc(-c2nnc3n2N=C(c2cc(OC)ccc2OC)CS3)c(OC)c1	5	x	-7	x	x	x
Fc1ccc(NC(=S)N2CCn3cccc3C2c2cccnc2)cc1 (stereo unspecified)	-4	x	-10	-3%	-16%	u
Cc1ccccc1-c1noc(-c2ccc(Cl)cc2)n1	24*	-4%	26	-7%	u	133%
SMILES	Cycloheximide cs	NS1 function inh	Shiga toxin inh	SARS PLpro yeast	Pf growth 96h	Pf growth 48h
Cc1cc(C)n(-c2nc(Nc3ccccc3C)nc(-n3nc(C)cc3C)n2)n1	0	27%	-11	-4%	1µM*	2.3µM*
O=C(Nc1ccc(CN2CCOCC2)cc1)c1ccc(Cl)cc1	33*	-5%	36*	6%	41%	55%
CCCC[N+]12CCC(CC1)C(C(=O)c1cccs1)C2 (stereo unspecified)	-5	9%	-3	1%	2.6µM*	10µM*
O=C(COC(=O)/C=C/c1ccccc1[N+](=O)[O-])Nc1ccc2[nH]c(=O)[nH]c2c1	x	x	x	-1%	x	x
Cc1nn(-c2ccccc2)c(N)c1N=Nc1ccc2ccccc2c1	39*	-12%	56*	-77%	91%	87%
CCCCn1c(NS(=O)(=O)c2ccccc2)c(C(=O)OCC)c2nc3ccccc3nc21	4	-28%	-9	-34%	u	1.7µM*
O=c1c2ccccc2nc2oc3ccccc3n12	42*	-13%	84*	-7%	13µM*	98%
COc1ccccc1N1CCN(C(=O)c2sc3nc(C)nc(N4CCN(c5ccccn5)CC4)c3c2C)CC1	-4	-19%	-16	-11%	33%	u
Cc1nn(-c2ccccc2)c(N)c1N=O	1	0%	17	-2%	21%	15%
COc1ccc(N(C(=O)/C=C/C(=O)Nc2cc(C)on2)C(C(=O)NC2CCCC2)c2ccccc2C)cc1 (stereo unspecified)	-3	5%	-11	5%	5%	9.3µM*
CCOC(=O)C(CS)NCCN[C@@H](CS)C(=O)OCC (stereo partly specified)	x	x	x	x	-17%	-13%
COc1ccc2cc3cc(C(=O)NCC4COc5ccccc5O4)oc3nc2c1 (stereo unspecified)	40*	-36%	36	-1%	-2%	u
CCOC(=O)N1CCN(c2c(NCc3ccc(F)cc3)c(=O)c2=O)CC1	1	u	28	0%	-2%	-8%
C/C(=N\Nc1nncc2ccccc12)c1cccc(OC(F)F)c1	20*	-16%	65*	-6%	288%	140%
CCc1c(C(=O)Nc2ccc(OC)cc2)[nH]c(C)c1C(C)=O	21*	-49%	29*	-7%	113%	u
Cn1ccc(O)c(C#N)c1=O	-1	3%	9	0%	u	8%
COc1ccc(C(=O)c2oc3ccccc3c2N)cc1	93*	-54%	+	-11%	x	75%
Cc1cc(NC(=O)CSCC(=O)N(c2cccc(Cl)c2)C(C(=O)NC2CCCCC2)c2ccc(O)c(O)c2)no1 (stereo unspecified)	1	5%	13	-18%	9.3µM*	u
Cc1cc(C)c2cc3c(N)c(C(=O)Nc4c(C)[nH]c(=O)[nH]c4=O)sc3nc2c1	15	1.4µM*	-6	-15%	-22%	-19%
Cc1cc(OCC(=O)N2CCN(c3ccccn3)CC2)c(C)cc1Br	-2	-17%	-35	3%	u	15%
Cc1ccnc(N(C(=O)c2cccs2)C(=O)c2cccs2)c1	42*	0%	71*	-8%	11%	168%
